High-throughput results: PubChem, National Center for Advancing Translational Sciences (NCATS)
HP1b chromo inh = blocks HP1-beta chromodomain binding to methylated histone tails | P83916 | AlphaScreen HP1-beta / biotin-H3K9me3 peptide binding | Potency, µM (titrated, usually from 114 µM), inactives show top-dose activity change, negative = inhibition, most hits filed as inhibitors | 390,000 compounds, 0.56% hits; further: nearly all actives have a fitted effect of over 70% in size
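AlphaScreen: HP1-beta (50 nM) preformed 30 min with biotin-H3(1-18)K9me3 peptide (50 nM) in PBS pH 7.4, 0.01% Tween-20. Compound added for 30 min at RT, then streptavidin donor/nickel chelate acceptor beads (10 ug/mL) for 30 min.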
VDR inh = blocks the human vitamin D receptor. P11473. VDR-SRC2-3 peptide fluorescence polarization, 2 h. Potency, µM, inactives show max response, negative = inhibition, actives largely listed as inhibitors. 400,000 compounds, 0.93% hits. AID 504847; further: on the % scale 0 is the no-effect control and ±100 the full control effect
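Two reagent solutions held at 4 deg C in the dark were dispensed, compounds pinned at 23 nl, and the mixture incubated 2 h at room temperature. Read-out: fluorescence polarization of VDR–SRC2-3 peptide binding.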
JMJD2A Tudor = JMJD2A Tudor domain (human) inhibition. AlphaScreen JMJD2A-Tudor / H3K4me3 peptide binding. Potency, µM (highest dose often 114 µM), without a hit: at the highest dose activity change, negative = inhibition, usual class: inhibitors. 390,000 compounds, 4.4% hits; further: on the % scale 0 is the no-effect control and ±100 the full control effect; nearly all actives have a fitted effect of over 50% in size
BAZ2B inh = BAZ2B (human) inhibition. AlphaScreen BAZ2B-H3K14Ac peptide displacement. AID 504333. Potency, µM (highest dose often 114 µM), inactives show top-dose activity change, negative = inhibition, hits mostly inhibitors. Q9UIF8. 360,000 compounds, 4.4% hits; further: on the % scale 0 is the no-effect control and ±100 the full control effect; nearly all actives have a fitted effect of over 60% in size
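BAZ2B 50 nM plus b-H3(5-23)K14Ac 50 nM, PBS pH 7.4/0.01% Tween-20, 30 min RT; compound added (max 110 uM), 30 min RT; streptavidin donor/Ni-chelate acceptor beads 10 ug/mL final, 20 min dark; AlphaScreen read.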
G9a block = blocks human histone lysine methyltransferase G9a; 350,000 compounds, 8.8% hits; Potency, µM (top dose mostly 102 µM), inactives show top-dose activity, negative = inhibition, usual class: inhibitors; G9a H3K9 monomethylation, AlphaScreen, 2 h; further: on the % scale 0 is the no-effect control and ±100 the full control effect; nearly all actives have a fitted effect of over 75% in size
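G9a (20 nM) preincubated 15 min RT with compounds, then 500 nM biotinylated H3K9 peptide and 20 uM SAM added; 2 h RT reaction. Monomethyl-H3K9 product detected by AlphaScreen with anti-H3K9me1 antibody, streptavidin donor and anti-rabbit IgG acceptor beads.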
PLK1 PBD inh = blocks phosphopeptide binding to human PLK1 polo-box domain | Plk1 PBD binding of FITC phosphopeptide, fluorescence polarization | Potency, µM, inactives show max response, negative = inhibition, hits mostly inhibitors | 360,000 compounds, 2.8% hits | AID 720504; further: series mostly up to about 57 µM; on the % scale 0 is the no-effect control and ±100 the full control effect; nearly all actives have a fitted effect of over 65% in size
* hit, by the source's call; ! = not active in a repeat; [ ] = dose if it differs, or a comment. An excerpt weighted towards active compounds, which were near 11% of everything screened. The call rests on the fitted dose curve; in most records, active means well fitted curve in the direction sought with a large enough effect; inconclusive means small, poorly fitted or top-dose-only effect, or another doubt; inactive means no such curve, though single readings can be large; an effect the other way counts as inactive or inconclusive. Potency means the concentration at half of the fitted maximal effect.

How did Cc1sc2nc(CN3CCOCC3)nc(N3CCOCC3)c2c1C do in these assays?
HP1b chromo inh: inconclusive; VDR inh: 6.2%; JMJD2A Tudor: inconclusive; BAZ2B inh: 50.1µM*; G9a block: 3.55µM*; PLK1 PBD inh: -4.8%

What do the screens show for `COc1cc2c(cc1OC)CN(Cc1ccc(OC)c(C)c1OC)CC2`?
HP1b chromo inh: -56.3%; VDR inh: 17.0%; JMJD2A Tudor: 1.58µM*; BAZ2B inh: 50.1µM*; G9a block: inconclusive; PLK1 PBD inh: -4.4%

How did Cc1nc(N(C)C)c2sc(=S)n(-c3ccccc3)c2n1 do in these assays?
HP1b chromo inh: 16.7%; VDR inh: -14.1%; JMJD2A Tudor: inconclusive; BAZ2B inh: 1.3%; G9a block: 4.5%; PLK1 PBD inh: 26.7µM*

What do the screens show for `Nc1ncnc2c1ncn2[C@@H]1O[C@H](COP(=O)(O)OP(=O)(O)OP(=O)(O)OP(=O)(O)OC[C@@H]2O[C@H](n3cnc4c(N)ncnc43)[C@@H](O)[C@H]2O)[C@@H](O)[C@H]1O`?
VDR inh: -5.9%; G9a block: 25.1µM*!

Results for O=[N+]([O-])c1ccc(Cl)cc1Sc1nc2ccccc2o1 ?
HP1b chromo inh: 12.6µM*; VDR inh: -0.8%; JMJD2A Tudor: 44.7µM*; BAZ2B inh: 14.1µM*; G9a block: inconclusive; PLK1 PBD inh: -19.8%

Results for CC(=O)c1ccc(-n2c(CCC(=O)O)ccc2-c2ccc(Cl)cc2)cc1 ?
HP1b chromo inh: -3.8%; VDR inh: -13.9%; JMJD2A Tudor: -30.6%; BAZ2B inh: inconclusive; G9a block: 39.8µM*; PLK1 PBD inh: -5.5%

Results for COCCn1c(-c2ccccc2)cnc1SCC(=O)Nc1cccc2ccccc12 ?
HP1b chromo inh: inconclusive; VDR inh: 13.2%; JMJD2A Tudor: 50.1µM*; BAZ2B inh: 44.7µM*; G9a block: 31.6µM*; PLK1 PBD inh: 1.2%

What do the screens show for `Cc1c(P(=S)(c2ccccc2)c2ccccc2)c2ccccc2n1CCCc1ccccc1`?
JMJD2A Tudor: -2.0%

Results for O=C(Nc1cccc(Br)c1)N1CCC(CN2CCCCCC2)CC1 ?
HP1b chromo inh: 14.1%; VDR inh: 3.0%; JMJD2A Tudor: -23.4%; BAZ2B inh: -7.5%; G9a block: -33.5%[59 µM]

Results for COc1ccc(CNC(C)C2COc3ccccc3O2)c(OC)c1 (stereo unspecified) ?
HP1b chromo inh: inconclusive; VDR inh: 7.0%; JMJD2A Tudor: 3.55µM*; BAZ2B inh: 50.1µM*; G9a block: 10µM*; PLK1 PBD inh: -5.2%

How did O=C(O)CNC(=O)c1ccc(NS(=O)(=O)c2ccc3ccccc3c2)cc1 do in these assays?
HP1b chromo inh: 16.6%; VDR inh: -2.4%; JMJD2A Tudor: -16.1%; BAZ2B inh: inconclusive; G9a block: 39.8µM*; PLK1 PBD inh: -19.4%

How did C(=N\n1c2ccccc2c2ccccc21)/c1ccccc1 do in these assays?
HP1b chromo inh: 44.5%; VDR inh: -8.3%; JMJD2A Tudor: -4.2%; BAZ2B inh: 23.3%; G9a block: 19.1%[59 µM]; PLK1 PBD inh: 2.4%

How did CC(C)(C)c1ccc(C(=O)N2CCCC(c3nc4c(nnn4Cc4cccc(F)c4)c(=O)[nH]3)C2)cc1 (stereo unspecified) do in these assays?
HP1b chromo inh: 2.5%; VDR inh: -0.7%; JMJD2A Tudor: -28.5%; BAZ2B inh: inconclusive; G9a block: -10.1%[59 µM]

What do the screens show for `Cc1ccc(-n2c(=O)cc(N3CCN(C(=O)c4ccco4)CC3)[nH]c2=O)cc1`?
HP1b chromo inh: 12.1%; VDR inh: -14.7%; JMJD2A Tudor: -15.6%; BAZ2B inh: 8.5%; G9a block: 44.7µM*; PLK1 PBD inh: -12.8%

What do the screens show for `CC(=O)c1cn(S(=O)(=O)c2ccccc2)c2ccccc12`?
HP1b chromo inh: 30.9%; VDR inh: -18.0%; JMJD2A Tudor: -1.6%; BAZ2B inh: 4.0%; G9a block: 1.1%[59 µM]; PLK1 PBD inh: -6.9%

What do the screens show for `O=C1CCC2S/C(=C/Nc3ccc(C(F)(F)F)cc3)C(=O)N12` (stereo unspecified)?
HP1b chromo inh: -15.5%; VDR inh: -21.6%; JMJD2A Tudor: -14.3%[11.4 µM]; BAZ2B inh: inconclusive; G9a block: inconclusive; PLK1 PBD inh: 9.47µM*

Results for COCCN(C(=O)c1cc2c(s1)CCCCC2)c1c(N)n(CC(C)C)c(=O)[nH]c1=O ?
HP1b chromo inh: 52.4%; VDR inh: -15.5%; JMJD2A Tudor: -12.2%; BAZ2B inh: 38.3%; G9a block: 0.6%[59 µM]; PLK1 PBD inh: -5.8%

How did Cc1cc(S(=O)(=O)NCc2ccccc2)ccc1OCC(=O)NCc1ccccn1 do in these assays?
HP1b chromo inh: 44.7%; VDR inh: -4.2%; JMJD2A Tudor: -8.4%; BAZ2B inh: -0.7%; G9a block: 19.4%; PLK1 PBD inh: -18.7%

Results for COCCNC(=O)C1CCCN(S(=O)(=O)c2ccc3c(ccn3C)c2)C1 (stereo unspecified) ?
HP1b chromo inh: 26.1%[57 µM]; VDR inh: 8.5%; JMJD2A Tudor: 3.8%; BAZ2B inh: -0.8%; G9a block: 4.2%[59 µM]

How did Cc1ccc(N=Nc2c(=O)[nH]n3c(=O)cc(C)[nH]c23)cc1 do in these assays?
HP1b chromo inh: -16.8%; VDR inh: 10.5%; JMJD2A Tudor: inconclusive; BAZ2B inh: 50.1µM*; G9a block: inconclusive; PLK1 PBD inh: -8.0%

What do the screens show for `CC(=O)N1CCN(CC(O)COc2ccc(Br)cc2)CC1` (stereo unspecified)?
HP1b chromo inh: inconclusive; VDR inh: -1.5%; JMJD2A Tudor: 17.8µM*; BAZ2B inh: 56.2µM*; G9a block: 8.91µM*; PLK1 PBD inh: -2.1%

What do the screens show for `COc1ccc(NC(=O)c2sc(=S)[nH]c2N)cc1`?
HP1b chromo inh: -27.2%; VDR inh: 50.1µM*; JMJD2A Tudor: 35.5µM*; BAZ2B inh: inconclusive; G9a block: inconclusive; PLK1 PBD inh: inconclusive

Results for S=c1nc(-c2ccccc2)[nH]c2ccccc12 ?
HP1b chromo inh: 48.3%; VDR inh: -5.0%; JMJD2A Tudor: -6.9%; BAZ2B inh: -25.0%; G9a block: 50.1µM*; PLK1 PBD inh: -23.1%

Results for O=C(O)CNCC1COc2ccccc2O1 (stereo unspecified) ?
HP1b chromo inh: 10.9%; VDR inh: 9.5%; JMJD2A Tudor: 3.98µM*; BAZ2B inh: inconclusive; G9a block: 17.8µM*; PLK1 PBD inh: -1.2%
